Assay results: PubChem BioAssay

assay: CREB reporter modulators without forskolin, primary screen, cell-based, PC12, CRE-LacZ reporter, unstimulated (AID 1145); conditions: no forskolin, luminescence, 4.5 h, higher = more signal, called active from +8 up or from −8 down

z-score, inactive:
CCOC(=O)C[C@H]1[C@H](OC(=O)Cc2ccc3c(c2)OCO3)[C@@H](NC(=O)Cc2ccc(OC)cc2)c2cc(OCCCO)ccc2N1C(=O)Cc1ccc(OC)cc1 1.52
COC(=O)[C@@]1(Cc2ccccc2)[C@H]2c3cc(C(=O)N4CCCC4)n(Cc4ccc(OC)c(OC)c4)c3C[C@H]2CN1C(=O)c1ccccc1 0.39
[N-]=[N+]=Nc1ccccc1C[C@]1(C(=O)N2CCOCC2)N=C(c2ccc(OCCCO)cc2)O[C@H]1c1ccccc1N=[N+]=[N-] 0.0686
CC(C)(C)N1CC=CC23O[C@@H]4/C=C\CCCOC(=O)C4[C@H]2C(=O)N(CCCO)[C@@H]3C1=O (some centres undefined) -0.0697
COc1ccc(CCNC(=O)[C@@H]2c3ccccc3C(=O)N(Cc3ccccc3OC)[C@H]2c2ccc(CO)cc2)cc1 0.531
NC(=O)NCC#Cc1ccc2c(c1)[C@]1(C(=O)N2)[C@H](c2ccc(OCCO)cc2)N2[C@H](c3ccccc3)[C@H](c3ccccc3)OC(=O)[C@H]2[C@@H]1C(=O)O 0.155
COc1ccc(C(=O)Nc2ccc3c(c2)[C@@]2(O[C@H](CCO)[C@@H]([Si](C)(C)c4ccc(OC)cc4)[C@@H]2C)C(=O)N3Cc2ccccc2)cc1 5.6
COC(=O)C1=CC(CCCO)=CC(c2cccs2)N(Cc2cc3c(cc2Br)OCO3)C=C1C(=O)OC (centres undefined) 0.326
O=C1O[C@H](c2ccccc2)[C@H](c2ccccc2)N2[C@H]1[C@@H](C(=O)O)[C@]1(C(=O)Nc3ccc(C#CCCO)cc31)[C@H]2c1ccc(OCCO)cc1 1.17
